The source of these data is PubChem BioAssay AID1347417 (National Center for Advancing Translational Sciences (NCATS), 2020).

Hit rate of the full screen: of about 120,000 compounds, about 5,300 (4.4%) were called active. Where a call stands in place of a potency, no number is given. Roughly 22% stayed inconclusive and do not appear here. Calls follow the shape of the dose curve; as a rule, active = well fitted inhibition curve with a large enough effect; inconclusive = small, poorly fitted or top-dose-only effect; inactive = no such curve, though single readings can be large or run the other way. Many of the other results were omitted from the sample, so actives are more common in it than they were.
Potency is read from the fitted curve at half-maximal effect.

This experiment is described as follows: qHTS Primary assay for Inhibitors of Plasmodium falciparum Dd2 growth in vitro. Also: nearly all actives have a fitted effect of over 65% in size. The following applies: P. falciparum Dd2 growth, SYBR Green, 72 h; series mostly up to 28.9 µM. In outline:
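Readout: SYBR Green fluorescence, 485 nm excitation, 535 nm emission, after ~16 h lysis at 37C. Before that, Dd2-infected red cells (2.5% hematocrit) grew 72 h with compound, 29 uM top final concentration.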
In general terms: In qHTS, concentration-response curves come from the screen itself.
In the case of `CCCN(CCC)CCCNC(=O)Cn1ncc2c3ccccc3n(Cc3ccccc3)c2c1=O`, the Potency is 5.01 µM (active).
The same measure for `CCCn1c2ccccc2c2cnn(CC(=O)NCCCOC(C)C)c(=O)c21`: “inactive”.
The same measure for `CCCn1c2ccccc2c2cnn(CC(=O)N(CC)c3cc(C)ccc3C)c(=O)c21`: “inactive”; for `CCCn1c2ccccc2c2cnn(CC(=O)N(C)c3ccccc3CC)c(=O)c21`: “inactive”; for `CCN(CC)CCNC(=O)Cn1ncc2c3ccccc3n(Cc3ccccc3C)c2c1=O`: 10 µM (active).
With `CCN(CCCNC(=O)Cn1ncc2c3ccccc3n(C)c2c1=O)Cc1ccccc1` the entry was “inactive”.
Regarding `COC(=O)[C@@H](Cc1cccnc1)NC(=O)[C@H]1CN(S(=O)(=O)c2ccccc2)CCN1C(=O)N1CCOCC1`, the Potency entry is “inactive”.
The same measure for `O=c1n(CC2CC2)nc2n1CCC(NS(=O)(=O)Cc1ccccc1)CC2` (stereo not drawn): “inactive”.
The same measure for `Cc1sc2cc(C(=O)N(C)C)[nH]c2c1CN1CCCCC1`: “inactive”.
With `Cc1noc([C@@H]2CN(Cc3ccc(C)o3)C[C@H]2CO)n1` the entry was “inactive”.
For `Cc1cccc(NC(=O)CSc2nc(-c3ccco3)cc(C(F)(F)F)n2)c1C`, the Potency result was “inactive”.
In the case of `CCn1cc(CN2C[C@@H](COC)[C@H](c3nc(COC)no3)C2)cn1`, the Potency entry is “inactive”.
The same measure for `COc1cccc(CN2Cc3nc(Nc4cccc(F)c4)ccc3OCC2=O)c1`: “inactive”; for `CCN1C(=O)CCN(C(=O)c2cnn(C)c2)CC12CCOCC2`: “inactive”.
For the compound `CC(c1cccs1)N(C)Cc1ccncc1` (stereo not drawn), the Potency entry was “inactive”.
With `O=C1NC(=NC2CCCC2)C2(CCCN(Cc3ccsc3)C2)N1c1cc(F)cc(F)c1` (stereo not drawn) the figure was 5.01 µM (active); with `CC(C)c1ccc2oc(-c3cc(NC(=O)c4cccs4)ccc3Cl)nc2c1`, “inactive”.
As for `Cc1ccc(N2Cc3c(NCCCOC(C)C)ncnc3N(C)CC2=O)cc1`, the Potency entry was “inactive”.
With `C=CCNC(=O)N1CCC(C2CCN(Cc3cccc(F)c3F)CC2)C1` (stereo not drawn) the entry was “inactive”.
With `CC(=O)c1c(C)n(S(=O)(=O)c2ccc(Cl)cc2)c2ccc(NS(=O)(=O)c3ccc(Cl)cc3)cc12` the figure was 11.2 µM (active); with `Cc1ccccc1CN1CCC(N2CCCC(C(=O)NC3CC3)C2)CC1` (stereo not drawn), “inactive”.
For `CCCCCC(=O)Nc1nc2c(s1)C[C@@H]1[C@](C)(CO)[C@H](O)CC[C@@]1(C)[C@@H]2CC(=O)N1CCC(C(N)=O)CC1`, the Potency entry is “inactive”.
The same measure for `COCc1nc2nccc(-c3ccccc3)n2n1`: “inactive”; for `Cc1ccc(CN2C(=O)[C@@H]3C[C@@H](O)CN3C3(CN(Cc4ccncc4)C3)C2=O)o1`: “inactive”.
Turning to `O=Cc1cccc(N2CCN(C(=O)N3CCCC3)CC2=O)c1`, the Potency entry is “inactive”.
Turning to `CCOc1ccc(NC(=O)c2cnn(-c3ccccc3)c2-n2cccc2)cc1`, the Potency entry is “inactive”.
The same measure for `CN(C)C[C@@H]1CN(C(=O)c2ccc3c(c2)OCC(=O)N3)C[C@@H]1CO`: “inactive”; for `CC1CCN(C(=O)C[C@@H]2c3nc(NC(=O)c4ccnc(Cl)c4)sc3C[C@@H]3[C@](C)(CO)[C@H](O)CC[C@]32C)CC1`: 6.31 µM (active).
For `CCc1cc(=O)n(CC(=O)Nc2ccccc2F)c(-c2cccc(F)c2)n1`, the Potency result was “inactive”.
The same measure for `O=C1CCN(Cc2ccc3c(c2)CCO3)CCOCCN1`: “inactive”; for `Cc1cccc(-n2ccnc2SCC(=O)Nc2cc(C(F)(F)F)ccc2Cl)c1`: 3.55 µM (active).
With `Cc1cc(=O)n(CC(=O)Nc2cccc([N+](=O)[O-])c2)c(-n2nc(C)cc2C)n1` the entry was “inactive”; with `O=C(O)CCn1ncc2cc(OC3CCN(C(=O)C4CCCC4)CC3)ccc21`, “inactive”; with `O=C(Cn1cccc1-c1nc(-c2ccc(F)cc2)no1)Nc1cc(F)cc(F)c1`, “inactive”.
The same measure for `CCn1c(C2CCCN(C(=O)NCC(C)C)C2)nn(C)c1=O` (stereo not drawn): “inactive”; for `CN1C(=O)[C@@H]2C[C@@H](O)CN2C2(CN(Cc3cnc4ccccc4c3)C2)C1=O`: “inactive”.
With `CCc1ccc(NC(=O)c2cc(S(=O)(=O)NC3CCCCCC3)ccc2F)cc1`, the Potency was 7.94 µM (active).
As for `O=C(Cn1ccn2nc(-c3ccc(F)cc3)c(CO)c2c1=O)NCCC1=CCCCC1`, the Potency result was “inactive”.
The same measure for `Cc1cc(N2CCCC(Cn3cc(Cc4ccccc4)nn3)C2)nc(N)n1` (stereo not drawn): 12.6 µM (active); for `Cn1cnc(C(=O)N2CCC(OC3CCN(S(C)(=O)=O)CC3)CC2)c1`: “inactive”; for `Cc1cccc(C(=O)N2C[C@@H](Oc3cccnc3)C[C@H]2C(=O)N2CCCC2)c1`: “inactive”.
The same measure for `COc1ccc(-c2ccnc3nc(CC(C)C)nn23)c(F)c1`: “inactive”.
With `COC(=O)c1scc(-c2ccccc2)c1S(=O)(=O)Nc1ccccc1` the entry was “inactive”; with `COc1ccc(OCC2CCN(CC3(O)CCCNC3)CC2)cc1` (stereo not drawn), 12.6 µM (active); with `O=C(NCCc1cn[nH]c1)[C@H]1CCC[C@@H](O)C1`, “inactive”.
On to `Cc1nn(-c2ccc(C(C)C)cc2)c(C)c1[C@@H]1C=C[C@@H](NC(=S)NCC(C)C)C1`, for which the Potency was 12.6 µM (active).
The same measure for `CN1C(=O)CC(C(=O)O)C12CCN(Cc1cccc(OC(F)F)c1)CC2` (stereo not drawn): “inactive”; for `CCOc1cc(=O)n2c(c1C(=O)Nc1cc(Cl)ccc1F)CCCC2`: “inactive”; for `CCOC(=O)c1ccc(NC(=O)c2c(NCc3cccs3)sc3c2CCCC3)cc1`: 10 µM (active).
As to `COCCN1C(=O)CC[C@]2(C(=O)NCc3cccs3)CCCC[C@@H]12`, the Potency result is “inactive”.
The same measure for `Cc1cc(C)cc(NC(c2nnc(-c3cccc(F)c3)o2)c2ccc(F)cc2Cl)c1` (stereo not drawn): 3.55 µM (active).
The same measure for `COc1ccccc1C(=O)NCc1ccnc2[nH]ccc12`: “inactive”; for `O=C(NC1CCN(c2cc(-c3ccc(Cl)cc3)[nH]n2)CC1)c1ccccc1F`: “inactive”.
With `COCC1CN(C(C)=O)CC12CCN(Cc1cccc(C#N)c1)CC2` (stereo not drawn) the entry was “inactive”.
In the case of `O=C(Nc1ccccc1)[C@H]1CN2CCC1C[C@@H]2Cn1cc(CO)nn1` (stereo partly drawn), the Potency entry was “inactive”.
The same measure for `O=C(NCc1ccccc1)[C@@H]1C[C@@H](c2ccc(F)cc2)N([S+](=O)([O-])c2cccnc2)C1`: “inactive”; for `O=C1Nc2ccc(Br)cc2C(=O)N2CCN(C(=O)C3CCCCC3)C[C@H]12`: “inactive”; for `COc1ccc(-c2nc(CN3CCC(C(=O)NCc4ccccc4)CC3)c(C)o2)cc1OC`: “inactive”.
In the case of `COC[C@@H]1CN(C(=O)Cc2ccc(OC)cc2)C[C@H]1C(N)=O`, the Potency entry was “inactive”.
Turning to `CC1CCCN(c2cc3c(cc2F)c(=O)c(S(=O)(=O)c2cccc(Cl)c2)cn3Cc2ccccc2)C1` (stereo not drawn), the Potency result is “inactive”.
In the case of `Cc1ccccc1CN1CCc2ncc(C(=O)NCCOc3ccccc3)n2CC1`, the Potency entry is “inactive”.
Consider `Cc1cccc(C(=O)N2CCC(OC3CCN(Cc4ccccc4)CC3)CC2)c1`, for which the Potency was 3.98 µM (active).
Take `COCCNC(=O)c1nc(-c2cc(Cl)cc(Cl)c2)c2ccccn12`: the Potency entry is “inactive”.
The same measure for `COc1ccc(C(=O)NC2CCN(c3cc(-c4cccs4)[nH]n3)C2)cc1F` (stereo not drawn): “inactive”.
With `O=c1c2cccnc2n(Cc2cccc(F)c2)c(=O)n1Cc1ccccc1Cl` the figure was 12.6 µM (active); with `CN(C)c1ccc(C(CNS(=O)(=O)c2cc(F)ccc2F)N2CCOCC2)cc1` (stereo not drawn), “inactive”; with `Cc1ccc(Nc2nc3ccccc3nc2-n2nc(C)cc2C)c(Cl)c1`, “inactive”.
With `O=C1CCN(C(=O)CN2CCCCCC2)CCCC(c2nc(-c3ccccc3)no2)CCN1` (stereo not drawn) the entry was “inactive”; with `O=C(NCc1ccc(F)cc1)N1CCC(n2cnnc2C2CC2)C1` (stereo not drawn), “inactive”; with `CC(C)c1nc2nccc(-c3ccc4c(c3)OCCCO4)n2n1`, “inactive”.
Take `COc1cc(C(=O)Nc2ccc(OCc3cc(=O)n4cc(C)sc4n3)cc2)cc(OC)c1OC`: the Potency entry was “inactive”.
The same measure for `CCC(=O)Nc1ccc2nnc(-c3ccc(C(=O)Nc4ccc(OC)cc4)cc3)n2c1`: 0.708 µM (active); for `O=C(Nc1ccc2ncnc(N3CCCCC3)c2c1)C1CCCCC1`: “inactive”.
The same measure for `CCC(CC)NC(=O)c1ccc(-c2nnc3ccc(NC(=O)C4CCC4)cn23)cc1`: 2.51 µM (active).
Turning to `COc1ccc(-c2cn3c(n2)sc2cc(C(=O)Nc4ccc(F)cc4)ccc23)cc1`, the Potency result was “inactive”.
With `O=C(Nc1ccc(C2(C(=O)N3CCCCCC3)CCC2)cc1)C1CC1` the entry was “inactive”; with `COC[C@@H]1CN(Cc2ccc(F)c(OC)c2)C[C@H]1C(=O)N(C)C`, “inactive”.
With `CCc1cc2c(-c3ccccc3)cc(=O)oc2c2c1OCN(Cc1ccc(C)cc1)C2` the figure was 2.24 µM (active).
The same measure for `Cc1ccc(Cn2c(=O)n(Cc3nc(-c4ccccc4)no3)c(=O)c3cc4c(cc32)OCO4)cc1`: “inactive”; for `Cc1ccc(CN2COc3cc(C)c4c(oc(=O)c5ccccc54)c3C2)cc1`: 1.12 µM (active).
`CCn1c2c(c(=O)n1Cc1ccccc1)CCN(C(=O)Cc1ccc3c(c1)OCO3)C2`: the Potency result was “inactive”.
With `COCCn1cc2c3c(cccc31)CN(C(=O)c1c(F)cccc1Cl)CC2`, the Potency entry was “inactive”.
Regarding `O=C(Nc1ccc(Cl)cc1)c1nc2c(o1)CCN(Cc1ccsc1)CC2`, the Potency entry is “inactive”.
With `COCCn1ncc(N2CCC(NC(=O)C3CCC3)CC2)cc1=O` the entry was “inactive”; with `O=C(c1cccc2[nH]ccc12)N1C[C@@H](CO)[C@H](c2ccccn2)C1`, “inactive”; with `CN1CCC2(C1)CN(CC1CC1)c1ccc(C(=O)NC3CC3)cc12` (stereo not drawn), “inactive”.
The same measure for `CCOc1ccc(CCNC(=O)c2ccc3c(c2)sc2nc(-c4ccc(F)cc4)cn23)cc1OCC`: 5.62 µM (active); for `COc1ccc(CCNC(=O)c2ccc3c(c2)sc2nc(-c4ccc(C)cc4)cn23)cc1OC`: “inactive”.
With `CCOC(=O)c1ccccc1NC(=O)c1sc2nc(-c3ccc(F)cc3)cn2c1C` the entry was “inactive”.
In the case of `COc1ccc(-c2cn3c(C)c(C(=O)Nc4cc(C)cc(C)c4)sc3n2)cc1`, the Potency result was “inactive”.
In the case of `CCN1CCN(CCCNC(=O)c2ccc3c(c2)sc2nc(-c4ccc(OC)cc4)cn23)CC1`, the Potency was 3.16 µM (active).
With `COc1ccc(-c2cn3c(n2)sc2cc(C(=O)Nc4ccccc4F)ccc23)cc1` the entry was “inactive”.
As to `Cc1cccc2nnc(N3CCN(C(=O)c4ccc(F)c(F)c4)CC3)n12`, the Potency result was “inactive”.
With `O=C(CCNc1c(-c2ccccc2)nc2cnccn12)N1CCC(N2CCCCC2)CC1` the entry was “inactive”.
Turning to `CCn1cc(-c2ccccc2)cc1C(=O)NCc1ccccn1`, the Potency result is “inactive”.
Consider `CCCCN1C(=O)c2ccccc2C(C(=O)NCCCOC)C12CCCCC2` (stereo not drawn), for which the Potency result is “inactive”.
For the compound `C=CCNC(=O)N1CC[C@H]2CC(=O)N(CC(N)=O)CC[C@H]2C1`, the Potency entry is “inactive”.
With `O=C(c1cc2cccnn2n1)N1CCOCC1` the entry was “inactive”.
